Data: PubChem BioAssay (EPA / NIEHS)
Active and inactive are the calls of the source. How the source made its calls: active means hit-call score of the fitted dose curve at least 0.9, where 1 is the maximum; inactive means score below 0.9.

Legend:
[1] = APR_HepG2_P-H2AX_72hr: Apredica 72-hour HepG2 Assay for H2AX Phosphorylation (AID 2282916); details: imaging, actives raise or lower the signal;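 further: phospho-histone H2A.x immunostain intensity per cell marking DNA damage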
In short: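 Phospho-histone H2A.x immunofluorescence, multiplexed with Hoechst and c-Jun, quantified by high-content imaging. Compounds applied to HepG2 for 72 h across ten concentrations (0.39–200 uM, 0.5% DMSO), in duplicate; DMSO baseline.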

[2] = APR_HepG2_MitoticArrest_72hr: Apredica 72-hour HepG2 Assay for Mitotic Arrest (AID 2282918); details: high-content imaging, actives raise or lower the signal
In short: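 Mitotic arrest in HepG2 is scored from phospho-histone H3 staining after 72 hr dosing across 0.39–200 uM, with DMSO at 0.5% v/v. Nuclei are identified by Hoechst 33342 and fluorescence intensity is quantified per cell.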

[3] = APR_HepG2_MicrotubuleCSK_72hr: Apredica 72-hour HepG2 Assay for Microtubule CSK Stabilty (AID 2282919); details: HepG2 microtubule cytoskeleton, high-content imaging, actives raise or lower the signal
In short: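 HepG2, 72 hr cmpd exposure, 0.39–200 uM (10 pts, duplicate), 0.5% DMSO. 3.7% formaldehyde fix, 0.5% Triton perm, anti-alpha-tubulin/Cy5 plus Hoechst. HCS fluorescence intensity; bidirectional fit vs DMSO baseline; taxol as positive control.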

[4] = APR_HepG2_P-H2AX_24hr: Apredica 24-hour HepG2 Assay for H2AX Phosphorylation (AID 2282920); details: high-content imaging, actives raise or lower the signal
In short: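 Signal comes from a FITC-labeled secondary detecting phospho-histone H2A.x in fixed HepG2 cells, quantified by automated imaging at 20x. Dosing ran 24 hr across 0.39–200 uM with 0.5% v/v DMSO.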

[5] = APR_HepG2_StressKinase_72hr: Apredica 72-hour HepG2 Assay for Stress Kinase (AID 2282921); details: HepG2 stress kinase (phospho-c-Jun) imaging, actives raise or lower the signal
In short: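 Stress kinase signal is phospho-c-Jun immunofluorescence (1:500 primary, Cy3 secondary) in fixed, permeabilized human HepG2 cells imaged at 20x. Exposure lasted 72 hr over ten concentrations from 0.39 to 200 uM, 0.5% DMSO, in duplicate. Bidirectional fit versus DMSO.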

[6] = APR_HepG2_StressKinase_24hr: Apredica 24-hour HepG2 Assay for Stress Kinase (AID 2282922); details: HepG2 stress kinase (phospho-c-Jun) imaging, actives raise or lower the signal
In short: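 Read-out: phospho-c-Jun immunofluorescence (Cy3 secondary) quantified by high-content imaging at 20x, nuclei defined by Hoechst 33342. Human HepG2 liver cells dosed 24 hr, 0.39–200 uM, DMSO 0.5% v/v; gain or loss of signal fitted relative to DMSO.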

[7] = APR_HepG2_p53Act_72hr: Apredica 72-hour HepG2 Assay for p53 Activation (AID 2282923); details: high-content imaging, actives raise or lower the signal;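 further: average cellular p53 protein immunofluorescence intensity in HepG2 cells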
In short: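 After 72 h with compound (ten points, 0.39 to 200 uM, final DMSO 0.5% v/v), fixed HepG2 cells were labelled with sheep anti-p53 and Hoechst 33342 and imaged; gain or loss versus DMSO scored.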

[8] = APR_HepG2_MitoMass_72hr: Apredica 72-hour HepG2 Assay for Mitochondrial Mass (AID 2282924); details: high-content imaging, actives raise or lower the signal;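 further: MitoTracker Red CMXRos stain intensity per cell imaged as mitochondrial mass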
In short: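 Read-out: MitoTracker Red fluorescence intensity from automated imaging (20x, six fields per well) in human HepG2 liver cells. Dosing ran 72 hr, 0.39–200 uM, 0.5% DMSO; bidirectional curve fitting versus DMSO baseline.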

[9] = APR_HepG2_NuclearSize_72hr: Apredica 72-hour HepG2 Assay for Nuclear Size (AID 2282925); details: high-content imaging, actives raise or lower the signal
In short: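 Read-out: nuclear diameter from Hoechst 33342 images (ArrayScan, 20x, six fields/well), via cell-cycle image analysis. HepG2 were dosed 0.39–200 uM for 72 hr in 0.5% DMSO. Bidirectional fit relative to DMSO.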

[10] = ATG_CRE_CIS: Attagene CIS-FACTORIAL HepG2 Assay for human cAMP Responsive Element (CRE) binding protein 3 (AID 2282926); details: HepG2 CRE cis-reporter, Attagene multiplexed mRNA; actives raise or lower the signal
In short: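 Cells carrying cis-regulated reporter constructs respond through their own endogenous factors. After 24 h treatment, RNA is reverse-transcribed, amplified, labelled and sized by capillary electrophoresis; up- and down-regulation are both scored against vehicle.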

[11] = target: CCAAT/enhancer-binding protein beta (Homo sapiens) (UniProt P17676); assay: ATG_C_EBP_CIS: Attagene CIS-FACTORIAL HepG2 Assay for human CCAAT/Enhancer Binding Protein (C/EBP) beta (AID 2282927); details: HepG2 Attagene cis-factorial transcription factor reporter; actives raise or lower the signal
Sequence of CCAAT/enhancer-binding protein beta (Homo sapiens) (P17676 whole entry, looked up): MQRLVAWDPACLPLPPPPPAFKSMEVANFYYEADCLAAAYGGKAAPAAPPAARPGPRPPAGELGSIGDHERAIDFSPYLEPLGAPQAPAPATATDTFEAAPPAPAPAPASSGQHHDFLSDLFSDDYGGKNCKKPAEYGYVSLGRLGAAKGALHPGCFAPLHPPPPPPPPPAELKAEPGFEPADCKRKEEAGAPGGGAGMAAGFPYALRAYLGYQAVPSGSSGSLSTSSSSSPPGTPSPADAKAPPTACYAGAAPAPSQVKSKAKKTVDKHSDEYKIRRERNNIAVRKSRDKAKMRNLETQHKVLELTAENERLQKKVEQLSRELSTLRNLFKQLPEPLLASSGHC
In short: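 HepG2 transiently transfected with multiplexed reporter units under cis-regulatory promoters reporting endogenous C/EBPb activity. After 24 h exposure, reporter mRNA assayed by RT-PCR, fluorescent labelling, HpaI digestion and capillary electrophoresis; bidirectional fitting versus DMSO.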

[12] = ATG_CMV_CIS: Attagene CIS-FACTORIAL HepG2 Assay for human CMV (Internal Marker) (AID 2282928); details: HepG2 CMV promoter reporter, transcription factor profiling; actives raise or lower the signal;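 further: endpoint acts as a background internal control marker rather than a target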
In short: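 Readout: fluorescent reporter cDNA fragments separated by capillary electrophoresis after RT-PCR and HpaI cut. Cells: HepG2 carrying transfected cis-promoter reporter constructs, dosed 24 h. Endpoint serves as background internal-marker control, fit bidirectionally versus DMSO.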

[13] = target: Aryl hydrocarbon receptor (Homo sapiens) (UniProt P35869); assay: ATG_Ahr_CIS: Attagene CIS-FACTORIAL HepG2 Assay for human Aryl Hydrocarbon Receptor (Ahr) (AID 2282930); details: HepG2 AhR cis-factorial reporter transcription; actives raise or lower the signal
Sequence of Aryl hydrocarbon receptor (Homo sapiens) (P35869 whole entry, looked up): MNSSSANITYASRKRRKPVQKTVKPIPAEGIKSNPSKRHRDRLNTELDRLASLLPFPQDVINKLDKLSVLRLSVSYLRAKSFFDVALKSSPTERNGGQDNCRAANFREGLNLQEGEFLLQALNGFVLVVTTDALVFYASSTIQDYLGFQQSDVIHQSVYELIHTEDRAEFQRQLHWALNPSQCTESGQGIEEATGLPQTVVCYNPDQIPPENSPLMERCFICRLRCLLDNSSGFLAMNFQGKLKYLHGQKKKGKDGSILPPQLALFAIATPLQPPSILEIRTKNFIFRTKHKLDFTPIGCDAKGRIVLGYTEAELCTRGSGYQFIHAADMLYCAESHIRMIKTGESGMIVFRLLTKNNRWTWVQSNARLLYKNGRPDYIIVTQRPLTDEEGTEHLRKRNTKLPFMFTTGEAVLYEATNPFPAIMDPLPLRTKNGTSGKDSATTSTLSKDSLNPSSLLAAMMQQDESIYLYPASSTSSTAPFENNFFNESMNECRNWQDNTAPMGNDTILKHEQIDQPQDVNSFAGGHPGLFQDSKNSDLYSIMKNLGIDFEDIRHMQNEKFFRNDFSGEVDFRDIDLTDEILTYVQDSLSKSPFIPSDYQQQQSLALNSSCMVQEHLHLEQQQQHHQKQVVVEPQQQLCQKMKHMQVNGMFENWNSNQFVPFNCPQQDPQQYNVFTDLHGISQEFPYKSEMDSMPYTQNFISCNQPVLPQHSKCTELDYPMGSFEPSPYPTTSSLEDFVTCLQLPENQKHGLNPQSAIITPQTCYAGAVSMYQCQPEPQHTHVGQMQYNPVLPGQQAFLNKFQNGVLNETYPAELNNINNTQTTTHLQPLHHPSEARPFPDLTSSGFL
In short: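 HepG2 cells transiently transfected with cis-element-driven multiplexed reporter units; endogenous AhR activity read as reporter mRNA 24 h after dosing, via RT-PCR, 6-FAM labelling, HpaI digestion and capillary electrophoresis. Bidirectional fit relative to DMSO.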

[14] = ATG_AP_1_CIS: Attagene CIS-FACTORIAL HepG2 Assay for human Activator Protein 1 (AP-1) (AID 2282931); details: HepG2 Attagene cis-factorial AP-1 reporter mRNA; actives raise or lower the signal
In short: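 Cis-regulated reporter units transiently expressed in HepG2 report endogenous transcription-factor activity. Signal: reporter mRNA at 24 h, via RT-PCR and fluorescent capillary electrophoresis. Endpoint derived by bidirectional fitting, DMSO as negative control.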

[15] = ATG_AP_2_CIS: Attagene CIS-FACTORIAL HepG2 Assay for human Activator Protein 2 (AP-2) (AID 2282932); details: HepG2 AP-2 cis-reporter, Attagene transcription factor profiling; actives raise or lower the signal
In short: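 Liver-derived HepG2 line, cis-reporter system measuring endogenous factors; 24 h dosing; reporter mRNA detected by fluorescent RT-PCR and capillary electrophoresis.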

[16] = ATG_BRE_CIS: Attagene CIS-FACTORIAL HepG2 Assay for human Bone Morphogenetic Protein (BMP) Response Element (BRE) (AID 2282933); details: HepG2 BMP response element reporter, Attagene transcription factor profiling; actives raise or lower the signal
In short: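 Read-out: reporter mRNA induction quantified by RT-PCR and capillary electrophoresis after 24 h chemical exposure of transfected HepG2 cells. Endogenous factor activity on the BMP response element; gain or loss fitted against DMSO baseline.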

[17] = target: Retinoic acid receptor alpha (Homo sapiens) (UniProt P10276); assay: ATG_DR5_RAR_CIS: Attagene CIS-FACTORIAL HepG2 Assay for human Retinoic Acid Receptor Alpha (RARE), DR5 submotif (AID 2282934); details: HepG2 Attagene cis-factorial RARE DR5 reporter, mRNA; actives raise or lower the signal;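 on AC50: reporter responds to endogenous RAR alpha beta and gamma in HepG2 not RARA alone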
Sequence of Retinoic acid receptor alpha (Homo sapiens) (P10276 whole entry, looked up): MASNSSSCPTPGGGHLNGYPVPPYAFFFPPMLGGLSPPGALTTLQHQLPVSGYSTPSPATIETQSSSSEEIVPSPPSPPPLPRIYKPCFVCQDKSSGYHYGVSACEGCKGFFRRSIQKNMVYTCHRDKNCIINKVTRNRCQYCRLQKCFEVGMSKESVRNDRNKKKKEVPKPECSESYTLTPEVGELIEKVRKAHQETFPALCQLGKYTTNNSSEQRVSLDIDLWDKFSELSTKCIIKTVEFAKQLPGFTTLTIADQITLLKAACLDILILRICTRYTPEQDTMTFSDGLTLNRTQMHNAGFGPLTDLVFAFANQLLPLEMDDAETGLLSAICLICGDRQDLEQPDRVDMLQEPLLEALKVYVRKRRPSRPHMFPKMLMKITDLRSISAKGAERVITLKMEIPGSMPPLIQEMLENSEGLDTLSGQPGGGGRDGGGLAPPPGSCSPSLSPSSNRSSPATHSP
In short: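 HepG2 cells transiently transfected with multiplexed reporter units; DR5 cis-element drives reporter through endogenous transcription factors. After 24 h dosing, reporter mRNA quantified by RT-PCR, fluorescent labeling, HpaI digestion and capillary electrophoresis; bidirectional fitting versus DMSO.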

[18] = target: Transcription factor E2F1 (Homo sapiens) (UniProt Q01094); assay: ATG_E2F_CIS: Attagene CIS-FACTORIAL HepG2 Assay for human E2F Transcription Factor 1 (AID 2282935); details: HepG2 Attagene cis-reporter, E2F reporter RNA transcripts; actives raise or lower the signal
Sequence of Transcription factor E2F1 (Homo sapiens) (Q01094 whole entry, looked up): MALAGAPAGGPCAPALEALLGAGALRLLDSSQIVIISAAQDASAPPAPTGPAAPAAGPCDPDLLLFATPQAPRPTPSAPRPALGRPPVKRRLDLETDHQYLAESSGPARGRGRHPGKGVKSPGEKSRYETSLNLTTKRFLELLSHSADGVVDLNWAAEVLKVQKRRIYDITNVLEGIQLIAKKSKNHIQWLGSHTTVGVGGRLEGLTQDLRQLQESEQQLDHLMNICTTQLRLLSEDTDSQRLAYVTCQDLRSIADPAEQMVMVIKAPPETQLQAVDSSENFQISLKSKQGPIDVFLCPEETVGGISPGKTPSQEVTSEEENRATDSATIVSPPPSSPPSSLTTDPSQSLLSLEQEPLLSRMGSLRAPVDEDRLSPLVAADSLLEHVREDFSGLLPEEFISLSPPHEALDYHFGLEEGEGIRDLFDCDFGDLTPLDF
In short: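 Liver-derived HepG2 cells expressing transfected promoter-driven reporter units received test chemical for 24 hours. Signal gains or losses were fitted bidirectionally against DMSO.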

[19] = APR_HepG2_MitoMembPot_72hr: Apredica 72-hour HepG2 Assay for Mitochondrial Membrane Potential (AID 2282917); details: imaging, actives raise or lower the signal
In short: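 HepG2 cells dosed 72 hr with compound at 0.39–200 uM in duplicate, 0.5% v/v DMSO final. Mitochondria stained with 250 nM MitoTracker Red CMXRos for 30 min before formaldehyde fixation, imaged by high-content fluorescence; bidirectional fit versus DMSO.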

[20] = ATG_DR4_LXR_CIS: Attagene CIS-FACTORIAL HepG2 Assay for human Liver X Receptor (LXR), DR4 submotif (AID 2282929); details: HepG2 Attagene DR4 cis-reporter, mRNA transcription; actives raise or lower the signal
In short: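 DR4 cis-reporter in HepG2, 24 h exposure. Detection: RT-PCR, 6-FAM labelling, CE fragment analysis. Endpoint fitted bidirectionally, DMSO = baseline.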

Measured: AC50

CC(O)CCO (configuration not stated)
not listed: [19] | [20]
inactive: all other assays above

OCCCBr
not listed: [9] | [16] | [18]
inactive: all other assays above

O=C(Nc1ccccc1)c1ccccc1I
active: [20] 157 µM
not listed: [7] | [9] | [16] | [18]
inactive: all other assays above

CC(C)(O)c1cnn2c(-c3ccc(F)c(-c4c(F)cccc4C#N)c3)cnc2n1
active: [1] 30.1 µM | [2] 25.9 µM | [3] 78.8 µM | [4] 31.4 µM | [6] 51.5 µM | [8] 76.1 µM | [10] 40 µM | [14] 67.1 µM
not listed: [19] | [20]
inactive: all other assays above

Cc1cccc(N)c1N
active: [1] 56.3 µM | [2] 19.8 µM | [4] 44.5 µM | [10] 158 µM | [12] 30.3 µM | [13] 1.09 µM | [14] 30.5 µM | [17] 106 µM
not listed: [9] | [20]
inactive: all other assays above

CN(C)c1ccc(C(=O)c2ccc(N(C)C)cc2)cc1
active: [1] 15.4 µM | [2] 16.5 µM | [4] 26.7 µM | [5] 9.87 µM | [6] 14 µM | [7] 0.292 µM | [8] 0.855 µM | [13] 65.5 µM
not listed: [9] | [20]
inactive: all other assays above

CC(C)(OOC(C)(C)c1ccccc1)c1ccccc1
active: [2] 41.9 µM | [10] 57.4 µM | [11] 59.3 µM | [12] 48.7 µM | [14] 57.5 µM
not listed: [9] | [16] | [20]
inactive: all other assays above
